Laboratory results from PubChem BioAssay (Tox21).
A number with no mark means an inactive call. Inconclusive results are not listed. Active and inactive are the calls of the source. Unless noted, calls follow the shape of the dose curve; as a rule, active = well fitted curve in the direction sought with a large enough effect; inconclusive = small, poorly fitted or top-dose-only effect, or another doubt; inactive = no such curve, though single readings can be large; an effect the other way counts as inactive or inconclusive.

Experiment: qHTS assay to identify small molecule phospholipidosis (PLD) inducers (AID 1259344); also: potency is read from the fitted curve at half-maximal effect
Settings: HepG2 phospholipidosis, LipidTOX Red imaging, 24 h; series mostly up to 38.3 µM; PLD induction: at the top concentration
Outline: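 HepG2 cells on collagen I, attached 4 h at 37 C, were co-treated with compound and LipidTOX Red dye for 24 h at 37 C, then fixed with paraformaldehyde plus Hoechst 33342 and imaged by high-content microscopy for phospholipid accumulation.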
% is scaled to controls: 0 for no effect and ±100 for the full control effect.

Structure (SMILES)	PLD induction	Potency
CC(=O)NC[C@H]1CN(c2ccc(N3CCOCC3)c(F)c2)C(=O)O1	-0.351%	
O=P(O)(O)C(O)(Cn1ccnc1)P(=O)(O)O	-1.58%	
CC(C)(S)C(=O)N[C@@H](CS)C(=O)O		inactive
O=C1c2c(O)cccc2[C@H]([C@@H]2O[C@H](CO)[C@@H](O)[C@H](O)[C@H]2O)c2cc(CO)cc(O)c21		inactive
COC(=O)[C@H]1[C@H]2C[C@H]3c4[nH]c5ccccc5c4CCN3C[C@H]2CC[C@@H]1O	0.218%	
CC(C)NCC1CCc2cc(CO)c([N+](=O)[O-])cc2N1 (stereo not drawn)	0.619% [at 15.5 µM]	
CC(C)C[C@H](NC(=O)[C@@H](COC(C)(C)C)NC(=O)[C@H](Cc1ccc(O)cc1)NC(=O)[C@H](CO)NC(=O)[C@H](Cc1c[nH]c2ccccc12)NC(=O)[C@H](Cc1cnc[nH]1)NC(=O)[C@@H]1CCC(=O)N1)C(=O)N[C@@H](CCCN=C(N)N)C(=O)N1CCC[C@H]1C(=O)NNC(N)=O		inactive
CC(=O)OCC(=O)[C@@]1(O)CC[C@H]2[C@@H]3C[C@H](C)C4=CC(=O)C=C[C@]4(C)[C@H]3[C@@H](O)C[C@@]21C	-0.177%	
CCCCCCCCCCCCCCCCCC(=O)O	-0.834%	
CNCCC=C1c2ccccc2CCc2ccccc21		10 µM (active)
CCN1CCCC1CNC(=O)c1cc(S(=O)(=O)CC)ccc1OC (stereo not drawn)		inactive
COc1c(O)cc2c(c1O)[C@@H]1O[C@H](CO)[C@@H](O)[C@H](O)[C@H]1OC2=O	-0.409% [at 15.5 µM]	
NS(=O)(=O)c1cc(Cl)c(Cl)c(S(N)(=O)=O)c1	3.02% [at 15.5 µM]	
CC1(C)CCC(NC(=O)[C@@H](N)CCC(=O)O)CC1	-0.692%	
Nc1ccc(N)c([N+](=O)[O-])c1	-6.91% [at 78.4 µM]	
CC(C)=CCC/C(C)=C/CC/C(C)=C/CC/C=C(\C)CC/C=C(\C)CCC=C(C)C		inactive
NCC1CCC(C(=O)O)CC1 (stereo not drawn)	2.82% [at 15.5 µM]	
Cc1cc(=O)c(C(=O)N[C@@H](C(=O)N[C@@H]2C(=O)N3C(C(=O)O)=C(CSc4nnnn4C)CS[C@H]23)c2ccc(O)cc2)c[nH]1	-1.59%	

Structure (SMILES)	PLD induction	Potency
NC(=O)CC[C@@H]1NC(=O)[C@H](Cc2ccccc2)NC(=O)[C@H](Cc2ccc(O)cc2)NC(=O)[C@@H](N)CSSC[C@@H](C(=O)N2CCC[C@H]2C(=O)N[C@@H](CCCN=C(N)N)C(=O)NCC(N)=O)NC(=O)[C@H](CC(N)=O)NC1=O		inactive
c1ccc(-n2cnnn2)cc1	-0.359%	
C(=C\c1ccncc1)/c1ccccc1		inactive
COc1ccc([C@@H]2CC(=O)c3c(O)cc(O[C@@H]4O[C@H](CO[C@@H]5O[C@@H](C)[C@H](O)[C@@H](O)[C@H]5O)[C@@H](O)[C@H](O)[C@H]4O)cc3O2)cc1O	-0.0576% [at 15.5 µM]	
CC12CCC(C[N+](C)(CCC[N+](C)(C)C)C1)C2(C)C (stereo not drawn)	-0.0087%	
C=C1[C@@H]2CC[C@@H](C2)C1(C)C	2.78%	
N=C(N)n1cccn1	-0.953%	
COc1ccc(/C=C/C(=O)Nc2ccccc2C(=O)O)cc1OC	0.0503%	
CC(C)(COP(=O)(O)OP(=O)(O)OC[C@H]1O[C@@H](n2cnc3c(N)ncnc32)[C@H](O)[C@@H]1OP(=O)(O)O)C(O)C(=O)NCCC(=O)NCCS (stereo partly drawn)	-0.705%	
CC(C)(Oc1ccc(C2CCCc3ccccc32)cc1)C(=O)O (stereo not drawn)	-0.653%	
CC(=O)N[C@@H](C=O)[C@H](O)[C@H](O)[C@@H](O)CO		inactive
N[C@H](C(=O)O)[C@@H]1CC(Cl)=NO1	-1.19%	
COC1[C@@H](O[C@@H]2O[C@H](C)[C@@H](O[C@H]3C[C@@](C)(O)[C@H](OC(=O)CC(C)C)[C@H](C)O3)[C@H](N(C)C)[C@H]2O)[C@@H](CC=O)C[C@@H](C)[C@@H](O)/C=C/C=C/C[C@@H](C)OC(=O)C[C@H]1OC(C)=O (stereo partly drawn)	0.0827% [at 15.5 µM]	
Cc1cnc(C(=O)O)c[n+]1[O-]		inactive
CC(C)C[C@@H](NC(=O)[C@@H](O)[C@H](N)Cc1ccccc1)C(=O)O	0.416%	
Cc1cc(C(=O)NCCc2ccc(S(=O)(=O)NC(=O)NN3CCCCCC3)cc2)no1	-0.0169%	
CC1CCCC(C)N1NC(=O)c1ccc(Cl)c(S(N)(=O)=O)c1 (stereo not drawn)	-1.33% [at 15.5 µM]	

Experiment: qHTS assay to identify small molecule HDAC inhibitors (AID 1259364; active = well fitted curve in the direction sought with a large enough effect in the repeat runs; an effect the other way counts as inactive or inconclusive; also: top concentration of the series differs between compounds; nearly all actives have a fitted effect of over 45% in size)
Settings: HCT-116 HDAC-Glo I/II luminescence, 2 h; series mostly up to 92.4 µM; activity change, negative = inhibition: at the top concentration
Outline: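 Luminescence from a cell-permeant luminogenic class I/II HDAC substrate reports endogenous deacetylase activity in intact HCT-116 cells treated with compounds for 2 h.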

Structure (SMILES)	Potency	activity change, negative = inhibition
CC(=O)N(C)C	inactive	
Nc1ccc(N)c([N+](=O)[O-])c1		-1.74%
CS(=O)(=O)c1ccc([C@@H](CC2CCCC2)C(=O)Nc2cnccn2)cc1Cl		-12.9%

Experiment: qHTS assay to identify small molecule agonists of the sonic hedgehog signaling (Shh) pathway (AID 1259368; calls by dose curve;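 also: NIH/3T3-derived 3T3Gli1-Luc cells carrying a stable Gli1-driven firefly luciferase reporter; nearly all actives have a fitted effect of over 15% in size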)
Settings: NIH/3T3 Gli1-Luc reporter, luciferase, 24 h; series mostly up to 92.4 µM; activity change: at the top concentration
Outline: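 3T3Gli1-Luc (NIH/3T3 clone, stable Gli1-Luc); 4 hr pre-incubation, then cpd in DMSO 24 hr, 37 C/5% CO2; luciferase reagent 30 min RT; luminescence.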

Structure (SMILES)	activity change
CCCCCCCC1CCC(=O)O1 (stereo not drawn)	2.37%
Nc1ccc(N)c([N+](=O)[O-])c1	-5.06%
COc1ccc2ccccc2c1	0.397%
O=C1Cc2ccccc2C1	0.578%
CS(=O)(=O)c1ccc([C@@H](CC2CCCC2)C(=O)Nc2cnccn2)cc1Cl	-1.88%
